Measured values from PubChem BioAssay AID1626 (SRMLSC, 2009).
Several values for one entry are separate records, joined by “and”; a condition that tells them apart may be missing. Equal values may be shown once. About 2,000 (0.91%) of roughly 220,000 compounds were called active. Inconclusive results (about 2%) are left out. No stated cut-off is given here; in the data, inconclusive means inhibition above about 80% without an active follow-up result; inactive means below that; test concentration not stated here. These entries were drawn from the full list. Results with a measured potency or affinity are listed apart.

Assay: M. tuberculosis H37Rv growth inhibitors, H37Rv strain (AID 1626);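 further: bacteria incubated seven days before Alamar blue readout; 0% = bacteria only wells and 100% = bacteria with antibiotic wells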
Settings: stronger effect = higher value, concentration not given here

| SMILES | inhibition |
| --- | --- |
| O=C(NCc1ccc(Cl)cc1)C(=O)Nc1nccs1 | 1.96% (inactive) |
| Cc1ccc(CNC(=O)C(=O)Nc2nccs2)cc1 | 10.4% (inactive) |
| O=C(/C=C/c1ccccc1)NC(=O)c1ccccc1O | -10.8% (inactive) |
| O=C(O)/C=C/c1cccnc1 | -0.59% (inactive) |
| O=C(O)CCC(=O)/C=C/c1ccccc1 | -6.33% (inactive) |
| O=C(/C=C/c1ccc(Br)cc1)NC(=O)c1ccccc1O | 5.02% (inactive) |
| O=C(/C=C/c1cccnc1)c1ccc(NC(=O)c2cccc(Br)c2)cc1 | 8.79% (inactive) |
| CC(/C=C\c1ccccc1)=C/C(=O)O | 2.72% (inactive) |
| CC(/C=C\c1cccnc1)=C/C(=O)O | 1.6% (inactive) and 0.21% (inactive) |
| Cc1cccc(NC(=O)c2cccnc2)c1 | 1.57% (inactive) |
| CCC/C=N/NC(=O)c1cc(Br)ccc1O | -8.13% (inactive) |
| COc1cccc(-c2nc(N3CCN(c4ccccc4)CC3)c3ccccc3n2)c1O | -0.61% (inactive) |
| CN1C=CC=C/C1=C1\SC(=S)N(CC(=O)O)C1=O | -3.47% (inactive) |
| Cc1cccc(Cc2nnc(CCC(=O)NCc3ccncc3C)o2)c1 | -3.05% (inactive) |
| O=C(C1=NN[C@@H]2C(=O)N(c3cccc(C(F)(F)F)c3)C(=O)[C@H]12)c1cnccn1 | -13.3% (inactive) |
| S=C1NC(c2cccs2)=CC(c2ccc(Br)cc2)N1 (configuration not stated) | 12.7% (inactive) |
| COc1ccc(CC(=O)OCC(=O)Nc2cccc(Cl)c2)cc1 | -0.87% (inactive) |
| CC(C)(CN1CCCCC1)NS(=O)(=O)c1ccc(Cl)cc1 | 3.88% (inactive) |
| CN(C)/C=C(\C#N)C(=O)Nc1ccc(F)cc1 | -3.02% (inactive) |
| O=C(COC(=O)CNC(=O)c1cccc([N+](=O)[O-])c1)Nc1cccc(S(=O)(=O)N2CCCC2)c1 | -1.39% (inactive) |
| C#CCOCCOCCOCCNc1nc(N2CCN(C(=O)C([C@@H](C)CC)n3cc(C(N)CO)nn3)CC2)nc(N2CCN(C(=O)C([C@@H](C)CC)n3cc(C(N)COC(=O)C(F)(F)F)nn3)CC2)n1 (some centres not stated) | -11.1% (inactive) |
| CCOC(=O)NC(=O)c1cn(Nc2ncc(Cl)cc2C(F)(F)F)c(=O)[nH]c1=O | -8.73% (inactive) |
| CCOC(=O)Cn1c2c(c(=N)c3c1CCC3)CCCC2 | -4.08% (inactive) |
| CCOC(=O)N1CCC(NC(=O)Cn2c3c(c(-c4ccccc4Cl)cc2=O)CCC3)CC1 | -2.35% (inactive) |
| CCNC(=S)N1CCC(c2nc3ccccc3s2)CC1 | -0.93% (inactive) |

| SMILES | inhibition |
| --- | --- |
| O=C(NCc1cccnc1)c1cccc(S(=O)(=O)N2CCOCC2)c1 | 0.09% (inactive) |
| COc1ccc2c(-c3ccccc3)cc(N3CCOCC3)nc2c1 | -14.6% (inactive) |
| c1ccc2c(c1)CCc1c-2nc2ccccc2c1N1CCOCC1 | 4.28% (inactive) |
| Cc1cccn2cc(-c3ccc(S(=O)(=O)N4CCCCC4)cc3)nc12 | 0.16% (inactive) |
| c1ccc2c(N3CCCCC3)nc(N3CCCC3)nc2c1 | -8.46% (inactive) |
| CN1CCN(c2nc(-c3ccncc3)nc3ccccc23)CC1 | 3.8% (inactive) |
| CC1CCN(c2ncnc3ccccc23)CC1 | -8.39% (inactive) |
| c1ccc2c(N3CCCC3)nc(-c3ccncc3)nc2c1 | 6.26% (inactive) |
| CC1CCN(c2nc(-c3ccccc3O)nc3ccccc23)CC1 | -2.32% (inactive) |
| c1ccc2c(c1)nc(N1CCCCCC1)c1ccccc12 | 3.85% (inactive) |
| c1ccc2c(c1)nc(N1CCCCC1)c1ccccc12 | 12.2% (inactive) |
| Oc1ccccc1-c1nc(N2CCCC2)c2ccccc2n1 | -6.53% (inactive) |
| CC(C)(C)NS(=O)(=O)c1cc(C(=O)O)ccc1Cl | -11.1% (inactive) |
| Cc1c(C#N)c(=O)c(-[n+]2ccccc2)c([S-])n1-c1ccc(Cl)cc1 | 3.17% (inactive) |
| O=C(O)c1ccc(NC2=C(n3nnc4ccccc43)C(=O)c3ccccc3C2=O)cc1 | -3.22% (inactive) |
| Cc1cc([N+](=O)[O-])c(Cl)cc1NC(=O)C(C)C | -3.38% (inactive) |
| O=C(O)c1ccc2c(c1)-c1nc3ccccc3n1C2=O | -6.82% (inactive) |
| COc1ccc(-c2ccc3ccccc3n2)cc1OC | 12.8% (inactive) |
| Cc1ccc(C)c(NC(=S)N2CCN(Cc3ccccc3)CC2)c1 | -5.34% (inactive) |
| Cc1cc(C)cc(N(C(C)C(=O)N2CCCCC2)S(C)(=O)=O)c1 (configuration not stated) | 7.53% (inactive) |
| O=C(COc1ncnc2ccccc12)N1CCN(c2ccccc2)CC1 | 5.1% (inactive) |
| COC(=O)c1ccc2ccccc2n1 | -11.4% (inactive) |
| NNC(=O)c1ccc2ccccc2n1 | 27% (inactive) |
| COc1ccc(-n2cc(-c3ccccc3)c3c(N4CCN(CCO)CC4)ncnc32)cc1 | 0.66% (inactive) |
| CCOc1ccc(-n2cc(-c3ccccc3)c3c(=O)[nH]cnc32)cc1 | 64.1% (inactive) |

| SMILES | inhibition |
| --- | --- |
| O=P1(Oc2ccccc2)OCCCS1 (configuration not stated) | 12.1% (inactive) |
| COC(=O)CC(c1ccc(F)cc1)n1c(C)ccc1C (configuration not stated) | -0.04% (inactive) |
| c1ccc(CN2CCC(Nc3nc(-c4cccnc4)nc4ccccc34)CC2)cc1 | 11.5% (inactive) |
| c1ccc(Nc2nc(NCC3CCCO3)c3ccccc3n2)cc1 (configuration not stated) | 2.76% (inactive) |
| Oc1ccccc1-c1nc(NCC2CCCO2)c2ccccc2n1 (configuration not stated) | 9.18% (inactive) |
| Cc1ccccc1Nc1nc(NCc2ccco2)c2ccccc2n1 | 1.73% (inactive) |
| c1cncc(-c2nc(NCc3ccco3)c3ccccc3n2)c1 | -4.8% (inactive) |
| Oc1ccccc1-c1nc(NCc2ccco2)c2ccccc2n1 | -6.38% (inactive) |
| Fc1ccccc1-c1nc(NCc2ccco2)c2ccccc2n1 | 0.67% (inactive) |
| c1ccc(CN2CCC(Nc3ncnc4sccc34)CC2)cc1 | 7.78% (inactive) |
| CCCn1c(CN2CCN(c3cccc(Cl)c3)CC2)nc2c1c(=O)n(C)c(=O)n2C | 7.42% (inactive) |
| Cc1cc(C)nc(-n2ncc3c2CC(c2ccc(F)cc2)CC3=O)n1 (configuration not stated) | -3.92% (inactive) |
| CCCN1CCN(C(=O)Cn2c(=O)oc3cc(S(=O)(=O)NCc4ccccc4)ccc32)CC1 | 0.47% (inactive) |
| O=C1CCC/C1=c1\s/c(=C\c2cccnc2)c(=O)n1-c1ccccc1 | -3.57% (inactive) |
| CCCCCCCCC(=O)NNC(=O)c1c(O)c2ccccc2n(CCC)c1=O | 1.3% (inactive) |
| CCOC(=O)c1sc2nc(CC(=O)OC)nc(NCc3ccc(F)cc3)c2c1C | -2.66% (inactive) |
| CC(NC(=O)c1cccc(N2CCCC2=O)c1)c1ccc2c(c1)OCCO2 (configuration not stated) | -0.45% (inactive) |
| COCC(N)(c1ccccc1)c1nc2ccccc2n1C (configuration not stated) | -3.7% (inactive) |
| Cn1c(Cc2ccccc2)nnc1SCC(=O)N1CCCCC1 | -3.96% (inactive) |
| CCOC(=O)c1sc2nc(C)c3c(c2c1N)CC(C)(C)OC3 | -1.95% (inactive) |
| N#CCCN(C(=O)COC(=O)C1CCN(S(=O)(=O)c2cccs2)CC1)c1ccccc1 | 3.1% (inactive) |
| CCOC(=O)C1C(=O)NC(c2ccccc2)=NC1c1ccc(O)c(OC)c1 (configuration not stated) | 2.45% (inactive) |
| CC(C)(C)C(=O)O/N=C(\N)Cc1ccc(-c2csnn2)cc1 | -5.08% (inactive) |
| c1ccc(-c2nc(NCc3cccnc3)c3ccccc3n2)cc1 | 7.56% (inactive) |
| Clc1cccc(-c2nc(NCc3cccnc3)c3ccccc3n2)c1 | 74.3% (inactive) |

| SMILES | inhibition |
| --- | --- |
| c1csc(CNc2nc(-c3cccs3)nc3ccccc23)c1 | 9.19% (inactive) |
| c1ccc(CNc2nc(-c3cccs3)nc3ccccc23)cc1 | 13.4% (inactive) |
| CCC(C)NC(=O)CN(c1cc(C)ccc1OC)S(C)(=O)=O (configuration not stated) | -5.3% (inactive) |
| CCOc1ccc(-c2nnc(N3CCCCC3)c3ccccc23)cc1 | -1.05% (inactive) |
| c1nc(NCC2(N3CCOCC3)CCCCC2)c2ccsc2n1 | -2.31% (inactive) |
| O=S(=O)(c1ccccc1F)N1CCN(C(=S)NCc2ccccc2)CC1 | -2.02% (inactive) |
| O=C(Nc1cccc(F)c1)C1CCN(C(=O)c2ccc(Cl)cc2)CC1 | -0.97% (inactive) |
| CCN(CC(=O)Nc1ccc(C(=O)OC)cc1)Cc1ccccc1 | 7.78% (inactive) |
| COc1ccc(N2CC(C(=O)Nc3nnc(SCC(=O)c4ccccc4)s3)CC2=O)cc1 (configuration not stated) | 11.9% (inactive) |
| CCN(CC)CCC(c1cc(OC)c(OC)c(OC)c1)c1c(OC)cc(OC)c2c(C)cc(=O)oc12 (configuration not stated) | -8.36% (inactive) |
| CCN(CC)CCC(c1cc(OC)c(OC)c(OC)c1)c1c(OC)cc(OC)c2c(-c3ccccc3)cc(=O)oc12 (configuration not stated) | 12.6% (inactive) |
| CCN(CC)CCC(c1ccc(N(C)C)cc1)c1c(OC)cc(OC)c2ccc(=O)oc12 (configuration not stated) | -0.96% (inactive) |
| CCN(CC)CCC(c1cc(OC)c(OC)c(OC)c1)c1c(OC)cc(OC)c2ccc(=O)oc12 (configuration not stated) | -19% (inactive) |
| Cc1ccc(CNc2ncccc2-c2nc3cc(Cl)ccc3o2)cc1 | -4.72% (inactive) |
| COc1ccc(NC(=O)c2cccnc2Nc2ccc(OC)cc2)cc1 | 10.9% (inactive) |
| CN(C)CCCCCCCCCCC(=O)/C=N/O | 7.54% (inactive) |
| CCn1ncc(CN2CCN(Cc3ccc(OC)c(C)c3C)C(CCO)C2)c1C (configuration not stated) | 3.6% (inactive) |
| N[C@@H](Cc1c[nH]c2ccccc12)c1nnc(SCc2ccccc2)o1 | -10.5% (inactive) |
| CCOC(=O)COc1ccc2c3c(c(=O)oc2c1C)CCC3 | 76.7% (inactive) |
| Cc1cc2oc(=O)c3c(c2cc1OCc1nn[nH]n1)CCCC3 | -6.49% (inactive) |
| COCCCn1c(SCC(=O)OC2CCCCC2)nnc1-c1ccco1 | -15.4% (inactive) |
| Cc1ccccc1SCc1noc(C(=O)NCC2CCCO2)c1C(=O)O (configuration not stated) | -6.27% (inactive) |
